The values below come from PubChem BioAssay (NCI).

Each structure is given as a SMILES string. Several values for one entry are separate records, joined by “and”; a condition that tells them apart may be missing. Equal values may be shown once. Compounds without any hit were thinned out: in the full panel of roughly 83,000, 20% have a hit.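 48-hour exposure, single concentration, 96-well plates; percent growth endpoint where 0 means no net growth. Active: below 10.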 Activity calls are given as the source filed them.

Test systems include RPMI-8226 leukemia; OVCAR-8 ovarian; OVCAR-5 ovarian; OVCAR-4 ovarian; SK-OV-3 ovarian; IGROV1 ovarian; OVCAR-3 ovarian; HS 578T breast; NCI/ADR-RES ovarian; SR leukemia.
Common to all, as to test: NCI-60 one-dose screen, 48 h (100 = growth as untreated, 0 = no growth, -100 = all killed)
Common to all, as to settings: 10 µM unless noted

As for `COc1ccc(-c2ncnc3c2ncn3C/C=C/CCl)cc1`, the growth with RPMI-8226 leukemia is 52.1% (inactive) and 67.4% (inactive); with OVCAR-8 ovarian, 67.2% (inactive) and 69.5% (inactive); in the assay with OVCAR-5 ovarian it was 114% (inactive) and 105% (inactive); with OVCAR-4 ovarian, 53.3% (inactive) and 56.7% (inactive); in the assay with SK-OV-3 ovarian, 111% (inactive) and 109% (inactive); with IGROV1 ovarian, 93.8% (inactive) and 82.9% (inactive). The growth was 77.6% (inactive) and 99% (inactive) in the assay on OVCAR-3 ovarian; 131% (inactive) and 111% (inactive) in the assay with HS 578T breast; 76.9% (inactive) and 86.3% (inactive) in the assay on NCI/ADR-RES ovarian.

On to `O=C(CCc1ccc(O)cc1)N/N=C/c1cc(Br)ccc1O`, for which the growth in the assay on SR leukemia is 26.6% (inactive); in the assay on OVCAR-8 ovarian it was 56.2% (inactive); in the assay with OVCAR-5 ovarian, 53.3% (inactive); in the assay with OVCAR-4 ovarian, 34.7% (inactive); in the assay on SK-OV-3 ovarian it was 61.2% (inactive); in the assay on IGROV1 ovarian, 62.5% (inactive). The growth in the assay with OVCAR-3 ovarian is 44.4% (inactive); in the assay with HS 578T breast, 90.3% (inactive); with NCI/ADR-RES ovarian, 16.7% (inactive).

For `CCCCOc1cc(C(=O)NCCN(CC)CC)c2ccccc2n1`, the growth with SR leukemia was 101% (inactive) and 93% (inactive); in the assay with OVCAR-8 ovarian, 92.9% (inactive) and 81.8% (inactive); in the assay on OVCAR-5 ovarian, 91.4% (inactive) and 97.6% (inactive); with OVCAR-4 ovarian, 94.2% (inactive) and 101% (inactive); with SK-OV-3 ovarian, 112% (inactive) and 92.8% (inactive); with IGROV1 ovarian, 102% (inactive) and 111% (inactive). Besides, the growth is 114% (inactive) and 101% (inactive) in the assay with OVCAR-3 ovarian; 92.3% (inactive) and 128% (inactive) with HS 578T breast; 92.2% (inactive) and 99.3% (inactive) with NCI/ADR-RES ovarian.

For the compound `Nc1ccn(C2OC(CO)C(O)C2O)c(=O)n1` (configuration not stated), the growth was 14.8% (inactive) with SR leukemia; 40.1% (inactive) and 97.2% (inactive) and 101% (inactive) in the assay on OVCAR-8 ovarian; 99.9% (inactive) [middle of 4 runs] in the assay on OVCAR-4 ovarian; 50.9% (inactive) and 10.1% (inactive) and 106% (inactive) in the assay on IGROV1 ovarian.

For the compound `COc1ccc(/C(C#N)=C/c2ccccn2)cc1`, the growth with SR leukemia was 91.1% (inactive) and 87.7% (inactive); in the assay on OVCAR-8 ovarian it was 103% (inactive) and 110% (inactive); with OVCAR-5 ovarian it was 110% (inactive) and 107% (inactive); with OVCAR-4 ovarian it was 96.1% (inactive) and 93.9% (inactive); in the assay on SK-OV-3 ovarian it was 111% (inactive) and 126% (inactive); in the assay on IGROV1 ovarian it was 115% (inactive) and 113% (inactive). Besides, the growth in the assay with OVCAR-3 ovarian is 110% (inactive) and 130% (inactive); in the assay with HS 578T breast, 104% (inactive) and 309% (inactive); with NCI/ADR-RES ovarian, 101% (inactive) and 54.3% (inactive).

As to `Cc1cc(N=Nc2ccc(C)c(N=Nc3cc(C)c(N)cc3N)c2)c(N)cc1N`, the growth is 97.9% (inactive) and 35.1% (inactive) with SR leukemia; 98.9% (inactive) and 102% (inactive) with OVCAR-8 ovarian; 92.5% (inactive) and 86.8% (inactive) in the assay on OVCAR-5 ovarian; 86.6% (inactive) and 75.5% (inactive) in the assay with OVCAR-4 ovarian; 91% (inactive) and 95.2% (inactive) in the assay with SK-OV-3 ovarian; 36.8% (inactive) and 53.5% (inactive) in the assay on IGROV1 ovarian. In addition, the growth was 89.3% (inactive) and 63.1% (inactive) with OVCAR-3 ovarian; 89.4% (inactive) and 88.8% (inactive) with HS 578T breast; 92.4% (inactive) and 84% (inactive) in the assay with NCI/ADR-RES ovarian.

For the compound `N#C/C(=C/c1c(O)ccc2ccccc12)C(N)=O`, the growth with RPMI-8226 leukemia was 88.2% (inactive); with OVCAR-8 ovarian, 105% (inactive); with OVCAR-5 ovarian, 105% (inactive); in the assay on OVCAR-4 ovarian, 92% (inactive); in the assay with SK-OV-3 ovarian, 92.6% (inactive); with IGROV1 ovarian it was 93.4% (inactive). Moreover, the growth in the assay on OVCAR-3 ovarian was 90.1% (inactive); in the assay on HS 578T breast, 113% (inactive); in the assay on NCI/ADR-RES ovarian, 94.6% (inactive).

Take `O=c1c2ccccc2nc2n1Cc1nc3ccccc3c(=O)n1C2`: the growth with SR leukemia was 85.9% (inactive); in the assay on OVCAR-8 ovarian, 112% (inactive) and 110% (inactive); with OVCAR-5 ovarian it was 101% (inactive) and 102% (inactive); in the assay on OVCAR-4 ovarian, 95.2% (inactive) and 108% (inactive); with SK-OV-3 ovarian, 112% (inactive) and 110% (inactive); with IGROV1 ovarian, 88% (inactive) and 106% (inactive). Moreover, the growth is 92.6% (inactive) and 112% (inactive) in the assay with OVCAR-3 ovarian; 91.7% (inactive) and 114% (inactive) in the assay on HS 578T breast; 102% (inactive) and 105% (inactive) in the assay with NCI/ADR-RES ovarian.

Take `O=[N+]([O-])c1ccccc1/C=N\Nc1ccccc1`: the growth with SR leukemia was 98.5% (inactive) and 51.8% (inactive); in the assay on OVCAR-8 ovarian it was 91.1% (inactive) and 89.9% (inactive); in the assay on OVCAR-5 ovarian, 91.1% (inactive) and 89.2% (inactive); in the assay with OVCAR-4 ovarian, 82.2% (inactive) and 86.3% (inactive); in the assay with SK-OV-3 ovarian, 90.6% (inactive) and 93.7% (inactive); in the assay with IGROV1 ovarian, 74.4% (inactive) and 59.1% (inactive). The growth in the assay with OVCAR-3 ovarian is 94.5% (inactive) and 92.7% (inactive); in the assay on HS 578T breast, 90.3% (inactive) and 118% (inactive); in the assay on NCI/ADR-RES ovarian it was 73.3% (inactive) and 75.6% (inactive).

As for `NCCSC(C[N+](=O)[O-])c1ccccc1Cl` (configuration not stated), the growth was -22.6% (active) in the assay on RPMI-8226 leukemia; 61% (inactive) with OVCAR-8 ovarian; 99.5% (inactive) in the assay on OVCAR-5 ovarian; 102% (inactive) in the assay on OVCAR-4 ovarian; 112% (inactive) in the assay with SK-OV-3 ovarian; -75.7% (active) in the assay with OVCAR-3 ovarian. The figures for the growth in the assay on HS 578T breast and in the assay with NCI/ADR-RES ovarian were -1.76% (active) and 106% (inactive), respectively.

For `CCOc1ccc2cc(-c3nn(CC4CCN(C)CC4)c4ncnc(N)c34)ccc2c1`, the growth in the assay with SR leukemia was 65.4% (inactive) and -27.1% (active); in the assay on OVCAR-8 ovarian it was 94.4% (inactive) and 65.2% (inactive); with OVCAR-5 ovarian, 88.4% (inactive) and 80.8% (inactive); in the assay with OVCAR-4 ovarian, 91.4% (inactive) and 70.5% (inactive); in the assay with SK-OV-3 ovarian, 83.1% (inactive) and 85.2% (inactive); in the assay on IGROV1 ovarian, 81.5% (inactive) and 61.3% (inactive). The growth with OVCAR-3 ovarian is 97.8% (inactive) and 59.3% (inactive); in the assay on HS 578T breast, 79.3% (inactive) and 35.8% (inactive); in the assay on NCI/ADR-RES ovarian it was 93.7% (inactive) and 63.1% (inactive).

As to `COc1cc(/C=N/Nc2nc3c([nH]2)c(=O)n(C)c(=O)n3C)ccc1O`, the growth was 89% (inactive) and 85.3% (inactive) in the assay on SR leukemia; 103% (inactive) and 108% (inactive) in the assay with OVCAR-8 ovarian; 107% (inactive) and 111% (inactive) in the assay on OVCAR-5 ovarian; 108% (inactive) in the assay with OVCAR-4 ovarian; 104% (inactive) and 109% (inactive) in the assay with SK-OV-3 ovarian; 110% (inactive) and 124% (inactive) in the assay on IGROV1 ovarian. For the same compound, the growth in the assay on OVCAR-3 ovarian was 122% (inactive) and 110% (inactive); in the assay on HS 578T breast it was 118% (inactive) and 103% (inactive); with NCI/ADR-RES ovarian it was 109% (inactive) and 111% (inactive).
